IMPase cell inh – IMPase inhibition in cells; inhibition (IP1 accumulation), % at 46.1 µM; P97697; 120,000 tested, under 10 active; CHO-M1 cells, IP1 accumulation, HTRF TR-FRET ratio; active = well fitted curve in the direction sought with a large enough effect in the signal ratio, not every such curve was filed as active; inconclusive = small, poorly fitted or top-dose-only effect, or a change in a side signal; inactive = no such curve, though single readings can be large or run the other way; the % refers to the signal ratio;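 also: cells stimulated with carbachol in lithium chloride buffer; plate controls were DMSO basal wells for no effect and reference inhibitor wells for full effect; higher means more IMPase inhibition seen as more IP1 and lower FRET ratio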
Target sequence (P97697 whole entry, looked up): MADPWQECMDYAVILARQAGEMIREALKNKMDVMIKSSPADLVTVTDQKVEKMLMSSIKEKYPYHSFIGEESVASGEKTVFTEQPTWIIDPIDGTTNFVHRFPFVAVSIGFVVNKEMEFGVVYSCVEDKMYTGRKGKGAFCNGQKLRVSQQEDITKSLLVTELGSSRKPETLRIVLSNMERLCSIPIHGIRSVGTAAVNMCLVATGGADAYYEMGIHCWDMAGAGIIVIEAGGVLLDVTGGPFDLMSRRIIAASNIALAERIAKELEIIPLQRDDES
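Elevated IP1 in lysates lowers TR-FRET signal (665/620 ratio and 620 channel reported). Cells were CHO-M1, given carbachol (50 uM as added) plus 50mM LiCl, pH 7.4, 30 min, 37C; compounds titrated up to 46 uM; AC50 by Hill equation.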
IMPase Li cell – membrane-permeable IMPase blocker, potentiated with lithium; CHO-M1 cells, IP1 TR-FRET (IP-One), carbachol + lithium; Potency, µM (series often up to 59.4 µM), for the others: at the top dose activity, negative = IMPase inhibition, hits mostly inhibitors; 210,000 compounds, 0.35% hits; AID 1457;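 also: IP1 builds up when IMPase is blocked and the TR-FRET signal falls; potency is read from the fitted curve at half-maximal effect; plate controls were basal vehicle for no effect and high inhibitor control for full effect; nearly all actives have a fitted effect of over 50% in size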
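Test compounds were applied to CHO-M1 cells previously cultured for 16–30 h at 2000 per well. A small lithium amount accompanied them; after 30 min at 37C, IP1 was quantified by TR-FRET.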
NPSR antag – neuropeptide S receptor (human) antagonism, cAMP; Q6W5P4; CHO-NPSR cells, cAMP TR-FRET, antagonist mode; Potency, µM (series often up to 38.3 µM), inactives show top-dose activity change, negative = inhibition, hits mostly inhibitors; 220,000 compounds, 1% hits; AID 1461; also: potency is read from the fitted curve at half-maximal effect; nearly all actives have a fitted effect of over 50% in size
HPGD block – blocks human HPGD enzyme activity; P15428; purified HPGD, NADH fluorescence kinetic, PGE2 substrate; Potency, µM, without a hit: top-dose activity change, negative = inhibition, usual class: inhibitors; 150,000 compounds, 4.3% hits; AID 894; active = well fitted inhibition curve with a large enough effect, not every such curve was filed as active; inconclusive = small, poorly fitted or top-dose-only effect, or another doubt; inactive = no such curve, though single readings can be large or run the other way; also: potency is read from the fitted curve at half-maximal effect
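NADH formation kinetics: reaction with 30 uM PGE2 and 1 mM NAD+ (final), 20 nM enzyme, Tris-HCl pH 8 with Tween 20, after 15 min compound preincubation at room temperature. Fluorescence change, last versus first of five reads.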
12-hLO inh – blocks human 12-lipoxygenase activity; purified 12-hLO, xylenol orange hydroperoxide absorbance; Potency, µM (series often up to 57.1 µM), without a hit: at the highest dose activity change, negative = inhibition, most hits filed as inhibitors; 150,000 compounds, 0.12% hits; AID 1452; also: potency is read from the fitted curve at half-maximal effect; nearly all actives have a fitted effect of over 55% in size
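Hydroperoxide formation by human 12-lipoxygenase from 40 uM arachidonic acid was followed colorimetrically via ferric-xylenol orange complex, using the 573/405 nm absorbance ratio. Enzyme concentration was 150 nM, with 30 min reaction at room temperature.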
ALDH1A1 inh – ALDH1A1 (human) enzyme inhibition; P00352; Purified ALDH1A1, NADH fluorescence, propionaldehyde substrate; Potency, µM (titrated, usually from 75.3 µM), for the others: at the highest dose activity, negative = inhibition, usual class: inhibitors; 220,000 compounds, 7.3% hits; AID 1030; active = well fitted inhibition curve with a large enough effect, not every such curve was filed as active; inconclusive = small, poorly fitted or top-dose-only effect, or another doubt; inactive = no such curve, though single readings can be large or run the other way;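 also: potency is read from the fitted curve at half-maximal effect; plate controls were no enzyme wells and a reference inhibitor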
Target sequence (P00352 whole entry, looked up): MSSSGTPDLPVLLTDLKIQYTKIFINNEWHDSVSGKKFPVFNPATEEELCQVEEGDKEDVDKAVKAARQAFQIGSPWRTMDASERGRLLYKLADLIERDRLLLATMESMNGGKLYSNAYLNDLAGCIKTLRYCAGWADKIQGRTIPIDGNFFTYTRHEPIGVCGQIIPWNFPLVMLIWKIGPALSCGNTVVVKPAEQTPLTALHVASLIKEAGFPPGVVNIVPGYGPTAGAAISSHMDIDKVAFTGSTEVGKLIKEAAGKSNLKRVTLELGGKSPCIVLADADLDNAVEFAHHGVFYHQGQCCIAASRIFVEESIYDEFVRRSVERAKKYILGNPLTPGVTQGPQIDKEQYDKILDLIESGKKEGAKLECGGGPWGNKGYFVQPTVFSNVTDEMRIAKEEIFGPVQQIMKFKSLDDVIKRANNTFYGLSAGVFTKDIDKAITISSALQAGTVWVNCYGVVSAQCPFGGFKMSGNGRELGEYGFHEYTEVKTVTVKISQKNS
Active calls of the source: *; [ ] = another dose, or the depositor's remark. A selection: hits, their analogues and other compounds. The true share with any hit is near 8.9%. Unless noted, calls follow the shape of the dose curve; as a rule, active = well fitted curve in the direction sought with a large enough effect; inconclusive = small, poorly fitted or top-dose-only effect, or another doubt; inactive = no such curve, though single readings can be large; an effect the other way counts as inactive or inconclusive. Unless noted, % is scaled to controls: 0 for no effect and ±100 for the full control effect.

How did NNC(=O)c1ccc(COc2ccc3c(c2)CCC3)o1 do in these assays?
IMPase cell inh: -5; IMPase Li cell: -3%; NPSR antag: 20%; HPGD block: -1%; 12-hLO inh: -2%; ALDH1A1 inh: 7.9µM*

What do the screens show for `CCCSC1=C(C#N)C(c2ccc(Cl)cc2Cl)CC(=O)N1` (stereo unspecified)?
IMPase cell inh: -4; IMPase Li cell: 47%[38.3 µM]; NPSR antag: -7%[46.1 µM]; HPGD block: 32µM*; 12-hLO inh: inconclusive; ALDH1A1 inh: 20µM*

Results for CCCCOC(=O)NS(=O)(=O)c1sc(CC(C)C)cc1-c1ccc(Cn2c(CC)nc3c(C)cc(C)nc32)cc1 ?
IMPase cell inh: 4; IMPase Li cell: 11%; NPSR antag: 13µM*; HPGD block: -11%; 12-hLO inh: -7%; ALDH1A1 inh: -12%

What do the screens show for `Cc1cc(C)nc(-n2ncc3c2CC(c2ccccc2)CC3=O)n1` (stereo unspecified)?
IMPase Li cell: -2%; NPSR antag: 0%; HPGD block: 28µM*; 12-hLO inh: 7%; ALDH1A1 inh: -23%

Results for Cc1cc(NC(=O)CSc2nnc(-c3ccoc3C)n2N)no1 ?
IMPase cell inh: 3; IMPase Li cell: -3%[38.3 µM]; NPSR antag: 2%[46.1 µM]; HPGD block: -2%; 12-hLO inh: 1%; ALDH1A1 inh: -5%

What do the screens show for `O=[N+]([O-])c1ccc(Cl)cc1N1CCCCC1`?
IMPase Li cell: 5%; NPSR antag: 2%; ALDH1A1 inh: 18µM*

How did CCc1cccc(C)c1NC(=O)CSc1nc(-c2ccccc2F)nc2nc[nH]c12 do in these assays?
IMPase Li cell: inconclusive; NPSR antag: -60%; HPGD block: -19%; 12-hLO inh: 2%; ALDH1A1 inh: inconclusive

How did CC(NC(=O)c1sc2cc([N+](=O)[O-])ccc2c1Cl)C(C)(C)C (stereo unspecified) do in these assays?
IMPase cell inh: 4; NPSR antag: -26%[46.1 µM]; 12-hLO inh: -3%; ALDH1A1 inh: 0.56µM*

What do the screens show for `O=C(Cc1ccc2c(c1)OCCO2)c1c(O)cc(O)cc1O`?
IMPase cell inh: 5; IMPase Li cell: 16%[38.3 µM]; NPSR antag: -21%[46.1 µM]; HPGD block: 20µM*; 12-hLO inh: -16%; ALDH1A1 inh: inconclusive

How did CCN(CC)c1ccc(/C=C2/SC(=O)N(C(C)C)C2=O)o1 do in these assays?
IMPase Li cell: 11%; NPSR antag: -43%; HPGD block: -20%; 12-hLO inh: -3%; ALDH1A1 inh: 2.5µM*

How did O=c1cc(-c2ccccc2)oc2cccc(O)c12 do in these assays?
IMPase cell inh: 4; IMPase Li cell: 11%; HPGD block: -10%; 12-hLO inh: -12%; ALDH1A1 inh: -5%

What do the screens show for `CCC1=Nc2ccccc2NC2=C1C(=O)CCC2`?
IMPase cell inh: 0; IMPase Li cell: 31%[38.3 µM]; NPSR antag: -10%[46.1 µM]; HPGD block: -20%; 12-hLO inh: -20%; ALDH1A1 inh: 11µM*

How did Cc1ccc(-c2nnn(CC(=O)N(Cc3cccs3)C(C(=O)NC(C)(C)C)c3ccco3)n2)o1 (stereo unspecified) do in these assays?
IMPase cell inh: 9; IMPase Li cell: 8%; NPSR antag: inconclusive; HPGD block: -10%; 12-hLO inh: -2%; ALDH1A1 inh: inconclusive

How did COc1ccc(Cc2nc(=S)[nH][nH]2)cc1Br do in these assays?
IMPase Li cell: 5%; NPSR antag: 16%; ALDH1A1 inh: 6.3µM*

What do the screens show for `O=C(CCCCCN1C(=O)C2C3C=CC(C3)C2C1=O)Nc1nccs1` (stereo unspecified)?
IMPase cell inh: 10; IMPase Li cell: -7%[38.3 µM]; NPSR antag: -1%[46.1 µM]; HPGD block: -8%; 12-hLO inh: 0%; ALDH1A1 inh: inconclusive

What do the screens show for `CC(=O)O[C@]1(C(C)=O)CC[C@H]2C3C=C(Cl)C4=CC(=O)[C@@H]5C[C@H]5[C@]4(C)C3CC[C@@]21C` (stereo partly specified)?
IMPase Li cell: 10%; NPSR antag: 13µM*; HPGD block: 4%; ALDH1A1 inh: 3%

What do the screens show for `COc1cccc(OC)c1OCc1cc(C2C3CCCC=C3C(C#N)=C(N)C2(C#N)C#N)c(C)cc1C` (stereo unspecified)?
IMPase cell inh: 9; IMPase Li cell: 5%[38.3 µM]; NPSR antag: 3.2µM*; HPGD block: -19%; 12-hLO inh: -6%; ALDH1A1 inh: inconclusive

What do the screens show for `O=C(N/N=C\c1ccccc1OCc1ccccc1)c1ccco1`?
IMPase Li cell: 25%; NPSR antag: -15%; HPGD block: -11%; 12-hLO inh: -4%; ALDH1A1 inh: -13%

Results for COc1ccc(C(=O)NN2C(=O)C3C4C=CC(O4)C3C2=O)cc1 (stereo unspecified) ?
IMPase cell inh: 0; IMPase Li cell: 7%[38.3 µM]; NPSR antag: -10%[46.1 µM]; HPGD block: 4%; 12-hLO inh: -4%; ALDH1A1 inh: 7.9µM*

What do the screens show for `CNCCNS(=O)(=O)c1cccc2cnccc12`?
IMPase cell inh: -3; IMPase Li cell: -8%; NPSR antag: 4%[46.1 µM]; HPGD block: -9%; 12-hLO inh: -2%; ALDH1A1 inh: -3%

Results for NC(=O)CSc1nc2ccccc2n1Cc1ccccc1 ?
IMPase Li cell: -5%; NPSR antag: 6%; HPGD block: 2%; 12-hLO inh: -2%; ALDH1A1 inh: -12%

Results for COc1ccc(Nc2nc(-c3sc(N)nc3C)cs2)cc1 ?
IMPase cell inh: -7; IMPase Li cell: 28%[38.3 µM]; NPSR antag: -21%[46.1 µM]; HPGD block: -23%; 12-hLO inh: -8%; ALDH1A1 inh: 7.1µM*

How did COc1ccccc1NC(=O)CC1Nc2ccccc2NC1=O (stereo unspecified) do in these assays?
IMPase cell inh: 5; IMPase Li cell: 19%[38.3 µM]; NPSR antag: -15%[46.1 µM]; HPGD block: inconclusive; 12-hLO inh: -12%; ALDH1A1 inh: 28µM*

What do the screens show for `C=CCNc1cc(N2CCCC2)ccc1[N+](=O)[O-]`?
IMPase Li cell: 16%; NPSR antag: -21%; ALDH1A1 inh: -6%

Results for CCOc1ccc(NC(=S)NNC(=O)c2ccc(Br)cc2)cc1 ?
IMPase Li cell: 3%; NPSR antag: 0%; ALDH1A1 inh: inconclusive

Results for O=C(O)Cn1cc(C(=S)N2CCOCC2)c2ccccc21 ?
IMPase cell inh: -6; IMPase Li cell: 6%[38.3 µM]; NPSR antag: 7%[46.1 µM]; HPGD block: 18µM*; 12-hLO inh: 0%; ALDH1A1 inh: 19µM*

How did CCn1cc(/C=N\NC(=O)c2c[nH]c3ccccc23)c(C)n1 do in these assays?
IMPase Li cell: -1%; NPSR antag: -5%; HPGD block: -11%; 12-hLO inh: 6%; ALDH1A1 inh: 1%

Results for COC(=O)c1ccccc1NC(=O)COC(C)=O ?
IMPase cell inh: 0; IMPase Li cell: -13%[38.3 µM]; NPSR antag: -8%[46.1 µM]; HPGD block: 0%; 12-hLO inh: -6%; ALDH1A1 inh: 5.6µM*

Results for CCOc1ccc(NC2=C(Cl)C(=O)N(Cc3ccccc3)C2=O)cc1 ?
IMPase cell inh: 8; NPSR antag: -28%[46.1 µM]; 12-hLO inh: -26%; ALDH1A1 inh: 13%

Results for COCCCN=C1NN=C(c2cc(C)n(Cc3ccco3)c2C)CS1 ?
IMPase Li cell: 13%; NPSR antag: 35%; HPGD block: -10%; 12-hLO inh: -6%; ALDH1A1 inh: -11%

What do the screens show for `CC(=O)N(C)C1=C(O)c2ccccc2C(=O)C1=O`?
IMPase cell inh: -12; IMPase Li cell: -4%[38.3 µM]; NPSR antag: -1%[46.1 µM]; HPGD block: -16%; 12-hLO inh: -4%; ALDH1A1 inh: inconclusive
